Records with an inconclusive call do not appear. More than one record can exist for a structure, and the calls need not agree. Calls of active or inactive are those of the source. The call rests on the fitted dose curve.
Assay: qHTS assay to identify small molecule antagonists of the estrogen receptor alpha (ER-alpha) signaling pathway using the BG1 cell line (AID 743080);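 further: BG1 cells stimulated with 17beta-estradiol alongside compound; nearly all actives have a fitted effect of over 25% in size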
Conditions: BG1Luc4E2 ERE-luciferase antagonist mode, luminescence; series mostly up to 70.3 µM; activity change, negative = inhibition: at the top concentration
Text: National Center for Advancing Translational Sciences [NCATS]
NIH Chemical Genomics Center [NCGC]
U.S. Environmental Protection Agency [EPA]
National Institutes of Environmental Health Sciences [NIEHS]
National Toxicology Program [NTP]
U.S. Food and Drug Administration [FDA]
Estrogen receptor (ER), a nuclear hormone receptor, plays an important role in development, metabolic homeostasis and reproduction. Endocrine disrupting chemicals (EDCs) and their interactions with steroid hormone receptors like ER causes disruption of normal endocrine function. Therefore, it is important to understand the effect of environmental chemicals on the ER signaling pathway. To identify ER antagonists, BG1-Luc-4E2 cell line (provided by Dr. Michael Denison from University of California) has been used to screen the Tox21 10K compound library. BG1Luc4E2 cell line endogenously expresses full-length ER-alpha and is stably transfected with a plasmid containing four estrogen responsive elements (ERE) upstream of a luciferase reporter gene.
Tox21 Assay Protocol Summary:
BG1-Luc-4E2 cells were cultured in phenol red free assay medium containing 10% charcoal stripped FBS for 5 days before the assay was performed. The cells were dispensed at 4,000 cells/4 uL of assay medium per well into white wall/solid-bottom 1536-well plates using a Multidrop Combi (ThermoFisher Scientific, Waltham, MA) dispenser. The assay plates were incubated at a 37C and 5% CO2 for 24 h, and then 23 nL of compounds dissolved in DMSO, positive controls or DMSO only was transferred to the assay plate using a Pintool station (Kalypsys, San Diego, CA), followed by addition of 1 uL of 17beta-estradiol in assay medium using a Flying Reagent Dispenser (Aurora Discovery, San Diego, CA). After the plates were incubated at 37 C and 5% CO2 for 21.5 h, 1 uL of CellTiter-Fluor reagent (Promega, Madison, WI) of measuring cytotoxicity was added using Flying Reagent Dispenser (FRD) to each well. The assay plates were incubated at 37 C and 5% CO2 for additional 30 min and the fluorescence intensity was quantified by a ViewLux plate reader (PerkinElmer, Shelton, CT). For measuring luciferase reporter gene activity, 4 uL of ONE-Glo reagent (Promega) was added to each plate using an FRD and luminescence was quantified by a ViewLux plate reader after 30 min incubation at room temperature.
On the % scale 0 is the no-effect control and ±100 the full control effect; potency means the concentration at half of the fitted maximal effect.

Row | SMILES | activity change, negative = inhibition | Potency
1 | CCCCOC(=O)CCC(C)=O | 5.94% (inactive) | 
2 | CN1CCC(=C2c3ccccc3CCc3cccnc32)CC1 | 16.2% (inactive) | 
3 | OCCCCCO | -0.442% [at 95 µM] (inactive) | 
4 | Cc1cccc(C)c1NC(=O)CC12CCCN1CCC2 | 2.81% (inactive) | 
5 | CO[C@@]1(NC(=O)C(C(=O)O)c2ccc(O)cc2)C(=O)N2C(C(=O)O)=C(CSc3nnnn3C)CO[C@@H]21 (stereo not given in full) | 12% [at 32.5 µM] (inactive) | 
6 | C=COC(=O)C(C)(CC)CCC(C)C (stereo not given) | 3.91% (inactive) | 
7 | C=COCC1CCC(COC=C)CC1 (stereo not given) | 11.9% (inactive) | 
8 | NC(CCC(=O)O)C(=O)O (stereo not given) | 3.07% (inactive) | 
9 | C=CC(=O)OCCCl | 11.1% [at 95 µM] (inactive) | 
10 | C=CC(C)(CCC=C(C)C)OC(=O)CC (stereo not given) | 0.714% (inactive) | 
11 | CCN[C@@H]1C[C@H](N)[C@@H](OC2OC(CN)=CCC2N)[C@H](O)[C@H]1O[C@H]1OC[C@](C)(O)[C@H](NC)[C@H]1O (stereo not given in full) | 1.26% (inactive) | 
12 | CCCC(C)C(=O)OCC (stereo not given) | 3.39% (inactive) | 
13 | NC(N)=NCCN1CCCCCCC1 | 6.68% [at 32.5 µM] (inactive) | 
14 | C=CCCC(=O)O | 0.26% (inactive) | 
15 | CC(=O)N1C[C@H](O)C[C@H]1C(=O)O | 3.31% (inactive) | 
16 | CC(=O)c1ccccc1[N+](=O)[O-] | -8.8% (inactive) | 
17 | CCOC(=O)C1=NOC(c2ccccc2)(c2ccccc2)C1 | 1.46% (inactive) | 
18 | C[C@H]1C[C@H]2[C@@H]3CCC4=CC(=O)C=C[C@]4(C)[C@H]3C(=O)C[C@]2(C)[C@@]1(O)C(=O)CO | 2.62% (inactive) | 
19 | CN(C)CCN(C)CCN(C)C | -6.17% (inactive) | 
20 | C=CCCCCCCCCC(=O)OCC | -0.92% (inactive) | 

Row | SMILES | activity change, negative = inhibition | Potency
21 | O=C(O)Cc1csc(-c2ccc(Cl)cc2)n1 | -4.48% (inactive) | 
22 | COc1ccnc(CS(=O)c2nc3cc(OC(F)F)ccc3[nH]2)c1OC (stereo not given) |  | inactive
23 | CCCCCC(C)N (stereo not given) | 1.1% (inactive) | 
24 | N[C@H](C(=O)O)[C@@H](O)c1ccc(O)c(O)c1 | -7.92% (inactive) | 
25 | CC(=O)Oc1cccc(C)c1 | 12.6% (inactive) | 
26 | CCC(C(=O)NC(=O)NC(C)=O)c1ccccc1 (stereo not given) | -0.28% (inactive) | 
27 | O=C(c1ccccc1O)c1ccccc1O | -18.2% (inactive) | 
28 | Cc1ncc([C@@H](CCCCCCc2ccc3c(n2)NCCC3)CC(=O)O)cn1 | 3.81% (inactive) | 
29 | CCN1C=CN(C)C1C (stereo not given) | -1.63% [at 95 µM] (inactive) | 
30 | C1CCC2(CCCCO2)OC1 | 7.61% (inactive) | 
31 | CC(=O)O[C@@]12CO[C@@H]1C[C@H](O)[C@@]1(C)C(=O)[C@H](O)C3=C(C)[C@@H](OC(=O)[C@H](O)[C@@H](NC(=O)OC(C)(C)C)c4ccccc4)C[C@@](O)([C@@H](OC(=O)c4ccccc4)[C@H]21)C3(C)C |  | 59.6 nM (active) and inactive
32 | CC(C)=CCC/C(C)=C/C#N | 3.66% [at 95 µM] (inactive) | 
33 | CC1=NS(=O)(=O)c2cc(Cl)ccc2N1 | -10.5% (inactive) | 
34 | CC1CCC(CO)CC1 (stereo not given) | 4.03% [at 95 µM] (inactive) | 
35 | N[C@@H](CCC(=O)O)C(=O)O |  | inactive
36 | CCN[C@H]1C[C@H](C)S(=O)(=O)c2sc(S(N)(=O)=O)cc21 | 1.03% (inactive) | 
37 | C=CCOCC(O)CO (stereo not given) | 6.89% (inactive) | 
38 | CCOC(=O)COc1cc(-n2ncc(C(F)(F)F)c(C)c2=O)c(F)cc1Cl | 3.47% (inactive) | 
39 | CCOC(=O)c1cnc2c(cnn2CC)c1NN=C(C)C | 4.41% (inactive) | 
40 | CCN(CC#N)c1cccc(C)c1 | 1.51% (inactive) | 

Source: PubChem BioAssay (Tox21)
